Reference: paper PMC10668032, “Altered binding affinity of SIX1-Q177R correlates with enhanced WNT5A and WNT pathway effector expression in Wilms tumor”
Over roughly 33,000 sequences, “e-score” has its median near -0.05; the highest 2% begin near 0.38. Many of the other results were omitted from the sample, so the highest values are more common in it than they were.

Target: T1, SIX1-Q177R homeodomain (human, UniProt Q15475 108-198, Q177R)
T1 sequence: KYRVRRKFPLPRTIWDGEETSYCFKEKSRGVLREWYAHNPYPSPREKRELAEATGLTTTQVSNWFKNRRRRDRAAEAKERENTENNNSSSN
Assay: universal protein binding microarray; Universal all-10-mer PBM (8x60K, AMADID 030236), 300 nM GST-tagged protein, Alexa Fluor 488 anti-GST; buffer, salt, pH and temperature not stated (as in Berger); high values mean tight binding
Settings: protein: ivt; tags: N-terminal GST; dsDNA, one strand shown
Method in brief: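 Homeodomains carrying a GST tag were produced by in vitro transcription/translation, then quantified by anti-GST western blot against a recombinant GST standard curve. Duplicate applications at 300 nM final concentration were made to universal 'all 10-mer' protein binding microarrays in 8×60K format. The Universal PBM Analysis Suite was used to express binding as 8-mer E-scores.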

Sequence | binding signal [E-score]
AGGGGTGC | 0.221 ± 0.0348
CGGGAATA | 0.181 ± 0.0131
CGTTACCC | 0.207 ± 0.026
ATGATACC | 0.335 ± 0.0146
CTCGTGTC | 0.409 ± 0.0114
CACCAAAA | 0.217 ± 0.0236
AGGACACC | 0.4835 ± 0.000969
CTGCACCC | 0.209 ± 0.0458
ATAACACG | 0.402 ± 0.0181
CTTTACAC | 0.431 ± 0.0203
CACCTACA | 0.41 ± 0.00505
CAACCGTG | 0.187 ± 0.0215
GACACATA | 0.234 ± 0.0761
ATACCACG | 0.216 ± 0.0275
GGGAACCC | 0.184 ± 0.0515
AAACACGA | 0.324 ± 0.0263
CTTGGGGA | 0.158 ± 0.0109
CCACACTA | 0.206 ± 0.00246
CGACACGC | 0.424 ± 0.0203
CCTGTGAC | 0.194 ± 0.0117
CTGGGGTA | 0.194 ± 0.0256
ACACTAGC | 0.364 ± 0.0183
CAGAAGGG | 0.157 ± 0.0162
CGCATACA | 0.185 ± 0.00496
ACTCCCGA | 0.172 ± 0.0235

Sequence | binding signal [E-score]
AACCCACA | 0.157 ± 0.00573
AAACCCAG | 0.219 ± 0.0117
AGACACCC | 0.469 ± 0.00936
ACACAACC | 0.219 ± 0.0237
ACACGGCG | 0.359 ± 0.00453
CACTAACA | 0.284 ± 0.0307
ACTCCTCC | 0.213 ± 0.0626
GAAGCACC | 0.238 ± 0.00424
GACACCGC | 0.487 ± 0.00552
CACGAAGA | 0.183 ± 0.0282
GGGGTGCA | 0.273 ± 0.0552
CACTTCCA | 0.202 ± 0.0394
CTCTACAC | 0.391 ± 0.0122
ATCACACC | 0.442 ± 0.00795
CTTTGCAC | 0.16 ± 0.0373
ACTATACA | 0.238 ± 0.0193
ACGCCGAT | 0.152 ± 0.0158
AATACCCT | 0.171 ± 0.00453
ACTCCCGC | 0.253 ± 0.0194
CTCGGATA | 0.188 ± 0.0289
ACACCGTG | 0.472 ± 0.00577
AGATACCA | 0.192 ± 0.0243
GGGGTTGA | 0.2 ± 0.025
CAAGTACA | 0.207 ± 0.0357
CTAAGACA | 0.2225 ± 0.00145

Sequence | binding signal [E-score]
CGTGTGGC | 0.181 ± 0.00793
GCTAACCC | 0.186 ± 0.00969
ACGCCCAG | 0.1915 ± 0.000269
AACTAACA | 0.2417 ± 0.000339
GTATCACA | 0.3 ± 0.034
CACCACAC | 0.426 ± 0.00815
GTGTTGTA | 0.389 ± 0.00682
GGTGTTTA | 0.4563 ± 0.00286
CGGATAAC | 0.213 ± 0.00738
CCTTGTAA | 0.244 ± 0.024
CCCCTCAG | 0.251 ± 0.0116
CACTAATC | 0.172 ± 0.0411
ACACTTAA | 0.316 ± 0.0276
AGTGTTAG | 0.394 ± 0.00412
AGTACACG | 0.4259 ± 0.00113
ACCGTGTG | 0.259 ± 0.0453
GACCCGCC | 0.18 ± 0.0248
CACTTGCA | 0.173 ± 0.0121
GCACCCAA | 0.154 ± 0.0464
CGCTACAC | 0.4023 ± 0.0021
CCGGTGTC | 0.4894 ± 0.00404
CGCGCACC | 0.193 ± 0.014
ATACGCGA | 0.151 ± 0.036
GGGACCCC | 0.211 ± 0.0329
CACACCGA | 0.405 ± 0.0194

Sequence | binding signal [E-score]
GACCCCAC | 0.2185 ± 0.00167
ACCCCCGT | 0.273 ± 0.0189
CACTCGGA | 0.177 ± 0.0507
CCGAGCAC | 0.178 ± 0.0032
GATAACCC | 0.19 ± 0.0215
GTCGAAAC | 0.182 ± 0.0154
AGTGGTAG | 0.157 ± 0.00503
CAGCTACA | 0.191 ± 0.0188
GGGATCGA | 0.257 ± 0.0548
GCACTATA | 0.191 ± 0.0272
ACCTTACA | 0.192 ± 0.02
GCACCGTA | 0.201 ± 0.0112
CGCCGCCG | 0.208 ± 0.031
ACACCGGT | 0.481 ± 0.00684
CTTTCACA | 0.24 ± 0.00834
CGTGATAC | 0.248 ± 0.0091
CACTAGCG | 0.188 ± 0.0248
TGCGAACA | 0.158 ± 0.012
ACCCGACC | 0.223 ± 0.0107
CACTCGTA | 0.152 ± 0.0172
CCCCTCCA | 0.195 ± 0.0175
ATACGCCA | 0.151 ± 0.00585
CAGGCAGG | 0.186 ± 0.0165
ATCGTGTC | 0.413 ± 0.0104
CCGGGTTA | 0.2 ± 0.024

Sequence | binding signal [E-score]
ACCAGTGA | 0.189 ± 0.0202
ACACTGAT | 0.374 ± 0.00694
CCGACACC | 0.488 ± 0.0101
ACCACGGA | 0.178 ± 0.0145
CACGGATC | 0.279 ± 0.0122
GGTGCTCA | 0.25 ± 0.046
CTGATACA | 0.24 ± 0.00405
GTACTGAC | 0.172 ± 0.0189
ACTCCACC | 0.275 ± 0.00877
CGTGACAC | 0.454 ± 0.00689
CCCAAACA | 0.208 ± 0.0371
CCCTGCAC | 0.178 ± 0.0222
CTAGATAC | 0.165 ± 0.0452
ACGTGTCT | 0.337 ± 0.00126
GGGTTATA | 0.2303 ± 0.000672
ACACTCCA | 0.373 ± 0.0149
CACCGGAC | 0.315 ± 0.0498
GGATCCAA | 0.201 ± 0.0192
AACCCCCA | 0.209 ± 0.0281
TACACTCA | 0.402 ± 0.0151
AAGACCCC | 0.172 ± 0.0514
CGGGGGTC | 0.314 ± 0.0405
ACCGTGTA | 0.4376 ± 0.00046
CCCCGGTA | 0.284 ± 0.00694
GCACCACA | 0.154 ± 0.00776

Sequence | binding signal [E-score]
CAAGGGTG | 0.252 ± 0.0109
AGAACACC | 0.459 ± 0.00494
CGTGATCC | 0.195 ± 0.0306
CACCTAAG | 0.263 ± 0.00735
ACACACGT | 0.27 ± 0.0195
CACGAGAA | 0.2024 ± 0.00175
AGGGATCC | 0.212 ± 0.0252
AATCACAC | 0.348 ± 0.00368
CACCGCTG | 0.249 ± 0.0245
GTGGGGTA | 0.278 ± 0.0225
GAGAACAC | 0.3811 ± 0.000742
CACCCATC | 0.277 ± 0.0196
AGTGCACC | 0.28 ± 0.00682
ACAGAGTG | 0.184 ± 0.0479
AAGGGATC | 0.194 ± 0.0447
CCACACGA | 0.234 ± 0.0111
AAAACACG | 0.321 ± 0.0302
CTACTCCC | 0.228 ± 0.0226
CTGGAGTC | 0.1843 ± 0.00156
GAGGACAC | 0.401 ± 0.00566
CGGATACA | 0.294 ± 0.0106
CGGAGTAA | 0.266 ± 0.0379
CACCATGA | 0.289 ± 0.0156
GTGTTAAA | 0.403 ± 0.0279
CGAGTATC | 0.158 ± 0.0391

Sequence | binding signal [E-score]
CGATCACG | 0.173 ± 0.0459
CCCTTCCC | 0.181 ± 0.0277
ACCCCGTG | 0.356 ± 0.0239
GACTCCAC | 0.211 ± 0.00527
CCCCCGAA | 0.238 ± 0.0222
GAACACCA | 0.4685 ± 0.000778
GGTGTCAA | 0.49013 ± 0.000481
CCATTACA | 0.162 ± 0.00552
ACACGGGG | 0.4516 ± 0.00397
ACCGACTC | 0.204 ± 0.0477
AACCCAGA | 0.214 ± 0.0243
ACCCACAC | 0.348 ± 0.0152
CTAGTGTA | 0.391 ± 0.0289
AGTATACA | 0.235 ± 0.0155
AGAACACG | 0.356 ± 0.0118
CTGTACAC | 0.41165 ± 0.000233
CACTCCCA | 0.273 ± 0.0105
CACGGAGG | 0.222 ± 0.0241
ATTACACG | 0.435 ± 0.0178
GGATCACA | 0.168 ± 0.0336
CCCTCGAC | 0.176 ± 0.00448
CGCACCCA | 0.193 ± 0.0349
